Inconclusive results are not listed. Activity calls are given as the source filed them. Calls come from the whole dose curve; as a rule, active = well fitted inhibition curve with a large enough effect; inconclusive = small, poorly fitted or top-dose-only effect; inactive = no such curve, though single readings can be large or run the other way.
Assay: Primary qHTS for small molecule stabilizers of the endoplasmic reticulum resident proteome: Secreted ER Calcium Modulated Protein (SERCaMP) assay (AID 1508630)
Settings: SH-SY5Y GLuc-SERCaMP (Gaussia luciferase released on ER calcium loss) secretion, thapsigargin, luminescence; series mostly up to 38.4 µM; activity change, negative = inhibition: at the top concentration
Procedure, shortened: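 The SH-SY5Y reporter protocol was run at 3 concentrations up to 38.3 uM (primary) or 11 concentrations (follow-up): 16 h compound, 100 nM thapsigargin for 4 h, then extracellular luciferase luminescence.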
% is set by controls: 0 for no effect and ±100 for the full control effect.

Activity change, negative = inhibition, inactive:
COC(=O)C1=COC(O[C@H]2OC(CO)[C@H](O)C(O)C2O)[C@H]2C1C(=O)C[C@@H]2C (stereo not given in full) -4.03%
CC(=O)C1(C)CC2(CC(C)(C)OC2=O)C(=O)O1 (stereo not given) -23%
COc1c(CO)cc(CO)cc(CO)c1=O -17.8%
Cc1cc2c3c(cccc3n1)C(=O)c1ccccc1-2 13.7%
C=C1C[C@]23CC[C@H]4C(CO)(CO)C[C@@H](O)C[C@@]4(C)[C@@H]2CC[C@H]1C3 -0.832%
CC1(C)CCC[C@@]2(C)C1CC[C@@](C)(O)[C@@H]2CC[C@@](C)(O)C1CO1 (stereo not given in full) -16.2%
C[C@]12CCC(=O)C=C1CCC1C3CC[C@](O)(C(=O)CO)[C@@]3(C)CC3OC312 (stereo not given in full) -32.8%
C/C=C/c1ccc(OC(C)[C@@H](O)c2ccc(O)c(OC)c2)c(OC)c1 (stereo not given in full) 12.4%
CC(=O)[C@@]1(O)[C@H](O)CC2C3CCC4CC(O)CC[C@]4(C)C3CC[C@@]21C (stereo not given in full) -2.54%
C=CC(C)(O)CC1[C@@]2(C)CCCC(C)(C)C2CC[C@]1(C)O (stereo not given in full) 57.4%
COc1cc(C2=N/C(=C\c3ccccc3)C(=O)O2)cc(OC)c1OC -16.4%
COC(=O)N1c2ccccc2C23[C@@H]4CN5CCC[C@]6(CCC12C(O)(C6)C4=O)[C@H]53 -8.91%
C/C=C(\C)C(=O)O[C@H]1CC(C)=C2C(=O)C=C(C)C2[C@@H]2OC(=O)[C@@](C)(OC(=O)C=C(C)C)C21 (stereo not given in full) 30.2%
CN1C(=O)N(C)C2=NNC=NC2(O)C1=O (stereo not given) 1.04%
C=C1C[C@]23C[C@@]1(O)CC[C@H]2[C@@]12C=C[C@H](O)C(C)(C(=O)O1)[C@H]2[C@@H]3CC(=O)O -7.21%
